Out of some 220,000 compounds screened, about 2,000 (0.91%) were called active. Roughly 2% stayed inconclusive and do not appear here. Cut-off read from the data, not from the text of the source: inconclusive = inhibition above about 80% without an active follow-up result; inactive = below that; test concentration not stated here. These entries were drawn from the full list. Potency and affinity values are given separately.
Test: M. tuberculosis H37Rv growth inhibitors, H37Rv strain (AID 1626);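 note: bacteria incubated seven days before Alamar blue readout; 0% = bacteria only wells and 100% = bacteria with antibiotic wells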
Settings: stronger effect = higher value, concentration not given here
With `O=C1/C(=C/c2ccccc2Cl)N2CCC1CC2` the inhibition was 7.2% (inactive). With `Cc1ccc2c(c1)C(c1ccncc1)=NNC(c1ccc(F)cc1)=N2` the inhibition was 5.08% (inactive). For `COc1ccc(-c2ccc([C@H]3[C@@H]4C=CCC[C@@]4(C)C(=O)N3Cc3ccccc3)c(F)c2)cc1`, the inhibition was 21.9% (inactive). With `COc1ccc(-c2ccc(OC)c([C@H]3[C@@H]4C=CCC[C@@]4(C)C(=O)N3Cc3ccccc3)c2)cc1OC` the inhibition was 10.5% (inactive). For `O=C(CCn1c(=O)oc2ccccc21)N(Cc1ccccc1)c1ccccc1`, the inhibition was -1.76% (inactive). In the case of `Cc1nc2c(cnn2-c2ccccc2)c(=O)n1/N=C/c1ccccc1`, the inhibition is reported as 3.66% (inactive). For `COc1ccc(C(=O)Cc2nnc(C)s2)c(OC)c1`, the inhibition was -1.08% (inactive). For `Cc1[nH]c2ccccc2c1-c1csc(NC(=O)CN2CCOCC2)n1`, the inhibition was 1.74% (inactive). For `O=C(COC(=O)c1cc(-c2ccccc2)nc2ccccc12)Nc1ccc2c(c1)OCO2`, the inhibition was -6.74% (inactive). In the case of `O=C(COC(=O)c1c2c(nc3ccccc13)CCCC2)Nc1ccc2c(c1)OCO2`, the inhibition is reported as 4.85% (inactive). In the case of `COc1ccc(S(=O)(=O)N2CCCCCC2)cc1C(=O)OC(C)C(N)=O` (stereo not drawn), the inhibition is reported as -6.24% (inactive). For `CCN(CCCNC(=O)C1CCCN(S(=O)(=O)c2cnc[nH]2)C1)c1ccccc1` (stereo not drawn), the inhibition was -7.75% (inactive). With `COc1ccc(C)cc1NC(=O)C(OC(=O)C1CC1)c1ccccc1` (stereo not drawn) the inhibition was 0.31% (inactive). For `O=C(COC(=O)c1ccccc1)Nc1ccc(Cl)cn1`, the inhibition was -1.7% (inactive). With `COc1ccc(C(=O)OCC(=O)Nc2ccc(Cl)cn2)cc1` the inhibition was -2.66% (inactive). With `O=C(CCN1C(=O)S/C(=C\c2cccs2)C1=O)NC1=NCCS1` the inhibition was -3.39% (inactive). With `CCOc1ccc(NC(=O)CCN2CCN(c3ccccc3OC)CC2)cc1` the inhibition was 7.58% (inactive). With `Nc1nc(CN2CCN(Cc3ccccc3)CC2)nc(Nc2ccccc2)n1` the inhibition was -0.83% (inactive). In the case of `CCOC(=O)N1CCN(Cc2nc(N)nc(Nc3ccc(OCC)cc3)n2)CC1`, the inhibition is reported as -0.7% (inactive). In the case of `Nc1nc(CN2CCN(c3ccccc3F)CC2)nc(Nc2ccccc2)n1`, the inhibition is reported as 55.9% (inactive). With `COc1ccc(Nc2nc(N)nc(CCl)n2)cc1` the inhibition was 63.6% (inactive). With `Nc1nc(CN2CCCCCC2)nc(Nc2ccccc2)n1` the inhibition was 0.64% (inactive). In the case of `COc1cc(NC(=O)CCN2CCN(c3ccccc3F)CC2)cc(OC)c1`, the inhibition is reported as -9.84% (inactive). In the case of `COc1ccc(Nc2nc(N)nc(COc3ccc(OC)cc3)n2)cc1`, the inhibition is reported as 3.88% (inactive). For `Cc1cc(Nc2ccc(C)c(Br)c2)n2nc(C)nc2n1`, the inhibition was -3.51% (inactive). In the case of `Cc1cccn2c(=O)c(/C=N/O)c(Nc3ccccc3F)nc12`, the inhibition is reported as -2.23% (inactive). With `CCOC(=O)c1cccc(NC(=O)CN(c2ccc(C)cc2)S(=O)(=O)c2c(C)n[nH]c2C)c1` the inhibition was -3.83% (inactive). With `Cc1ccc(Nc2nc(N)nc(CCl)n2)cc1` the inhibition was 73.8% (inactive). With `COc1cccc(Nc2nc(N)nc(CCl)n2)c1` the inhibition was 75.6% (inactive). For `COc1ccc(Sc2cc(C(F)(F)F)nc(-c3ccccn3)n2)cc1`, the inhibition was 4.59% (inactive). In the case of `COc1cnc(-c2ccccc2)nc1Sc1ccccc1`, the inhibition is reported as -2.28% (inactive). For `FC(F)(F)c1cc(Sc2ccccc2)nc(-c2ccccn2)n1`, the inhibition was 4.07% (inactive). For `CCOC(=O)CSc1nc(-c2ccccn2)ncc1OC`, the inhibition was 10.3% (inactive). With `Cc1ccc(SCc2nc(-c3ccccn3)no2)cc1` the inhibition was 11.6% (inactive). With `COc1cnc(N(C)C)nc1Sc1ccc(Cl)cc1` the inhibition was -2.94% (inactive). In the case of `COc1cccc(-c2nc(-c3ccccn3)no2)c1OC`, the inhibition is reported as -1.55% (inactive). In the case of `COc1ccccc1-c1nc(-c2ccccn2)no1`, the inhibition is reported as 0.6% (inactive). With `c1ccc2c(N3CCCCC3)nnc(N3CCCCC3)c2c1` the inhibition was -2.8% (inactive). With `Cc1nc(-c2ccccc2)sc1C1(C)CC(c2ccc(C#N)cc2)=NO1` (stereo not drawn) the inhibition was -5.09% (inactive). With `Cc1cnc(C(=O)OCC(=O)Nc2cc(Cl)cc(Cl)c2)cn1` the inhibition was -2.03% (inactive). For `CC(=O)N1CCC2(CC1)CC(=O)c1cc(OCC(=O)NCc3ccc(C)cc3)ccc1O2`, the inhibition was 4.89% (inactive). For `CCOc1ccc(Cc2noc3c2C(=O)CC(C)(C)C3)cc1OCC`, the inhibition was 5.77% (inactive). In the case of `O=C(CNc1cc(S(=O)(=O)N2CCCC2)ccc1OCC(F)(F)F)Nc1cc(Cl)cc(Cl)c1`, the inhibition is reported as 0.25% (inactive). In the case of `CCC12CN3CCN(CC(C3)C1O)C2` (stereo not drawn), the inhibition is reported as -8.91% (inactive). With `CCOC(=O)C(NC(=O)CC(C)C)(Nc1sc(C)c(CC)c1C#N)C(F)(F)F` (stereo not drawn) the inhibition was -1.9% (inactive). In the case of `NCC(c1ccccc1)c1c[nH]c2ccccc12` (stereo not drawn), the inhibition is reported as -2.1% (inactive). In the case of `OC(CNCc1cccc(Cl)c1)c1ccccc1` (stereo not drawn), the inhibition is reported as 6.44% (inactive). In the case of `COc1ccc(C2=NCCn3cccc32)c(OC)c1`, the inhibition is reported as 4.72% (inactive). For `Cc1ccc(Nc2c(-c3ccccc3)nc3cnccn23)cc1`, the inhibition was 3.65% (inactive). In the case of `Cc1ccn2c(Nc3ccccc3C)c(-c3ccncc3)nc2c1`, the inhibition is reported as -1.59% (inactive). For `Cc1ccccc1Nc1c(-c2cccnc2)nc2ccccn12`, the inhibition was 3.53% (inactive). With `Cc1ccc(-c2nc3ncccn3c2Nc2ccccc2C)o1` the inhibition was 10.9% (inactive). With `Cc1ccn2c(Nc3ccc4c(c3)OCO4)c(-c3ccccn3)nc2c1` the inhibition was 12.5% (inactive). With `Cc1ccn2c(Nc3ccccc3C)c(-c3cccnc3)nc2c1` the inhibition was 3.46% (inactive). With `Cc1ccn2c(NC3CCCC3)c(-c3ccncc3)nc2c1` the inhibition was -0.8% (inactive). In the case of `Cc1ccn2c(NC3CCCC3)c(-c3cccs3)nc2c1`, the inhibition is reported as -6.97% (inactive). For `CCOc1ccccc1NC(=O)CN1C(=O)COc2ccc(Cl)cc21`, the inhibition was -3.19% (inactive). With `Cc1cc(CNC(=O)Cn2nc(C)c([N+](=O)[O-])c2C)c2ccccc2n1` the inhibition was -7.05% (inactive). For `Oc1cccnc1CCc1ccccc1`, the inhibition was -10.6% (inactive). For `CCOC(=O)c1sc(NC(=O)c2ccc(C)o2)nc1C`, the inhibition was 2.75% (inactive). With `CCCn1nnc(NC(=O)c2cccnc2Cl)n1` the inhibition was 7.01% (inactive). In the case of `Cc1cc(NC(=O)CSc2nc(C3CCCCC3)nc3ccccc23)no1`, the inhibition is reported as 7.18% (inactive). In the case of `Nc1c(-c2ccccc2)cnc2cc(-c3ccccc3)nn12`, the inhibition is reported as 4.02% (inactive).

From PubChem BioAssay AID1626 (SRMLSC, 2009)
